The record followed here is PubChem BioAssay AID602357 (National Center for Advancing Translational Sciences (NCATS), 2012).

Results filed as inconclusive are left out. Calls of active or inactive are those of the source. Calls follow the shape of the dose curve; as a rule, active = well fitted inhibition curve with a large enough effect; inconclusive = small, poorly fitted or top-dose-only effect; inactive = no such curve, though single readings can be large or run the other way.

In the experiment the target is Luciferin 4-monooxygenase (Photinus pyralis) (UniProt P08659). The experiment is described as follows: FLuc inhibitory activity for the follow-up compounds in a biochemical assay with Km concentrations of substrate. Put shortly:
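Purified P. pyralis luciferase (10 nM final) in 50 mM Tris acetate pH 7.5, 10 mM Mg acetate, 0.01% Tween-20, 0.05% BSA, with 10 uM D-luciferin and 10 uM ATP. 12-point qHTS titration, ~60 uM to 0.3 nM; luminescence read by CCD imager.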

Luciferin 4-monooxygenase (Photinus pyralis), sequence (P08659 whole entry, looked up): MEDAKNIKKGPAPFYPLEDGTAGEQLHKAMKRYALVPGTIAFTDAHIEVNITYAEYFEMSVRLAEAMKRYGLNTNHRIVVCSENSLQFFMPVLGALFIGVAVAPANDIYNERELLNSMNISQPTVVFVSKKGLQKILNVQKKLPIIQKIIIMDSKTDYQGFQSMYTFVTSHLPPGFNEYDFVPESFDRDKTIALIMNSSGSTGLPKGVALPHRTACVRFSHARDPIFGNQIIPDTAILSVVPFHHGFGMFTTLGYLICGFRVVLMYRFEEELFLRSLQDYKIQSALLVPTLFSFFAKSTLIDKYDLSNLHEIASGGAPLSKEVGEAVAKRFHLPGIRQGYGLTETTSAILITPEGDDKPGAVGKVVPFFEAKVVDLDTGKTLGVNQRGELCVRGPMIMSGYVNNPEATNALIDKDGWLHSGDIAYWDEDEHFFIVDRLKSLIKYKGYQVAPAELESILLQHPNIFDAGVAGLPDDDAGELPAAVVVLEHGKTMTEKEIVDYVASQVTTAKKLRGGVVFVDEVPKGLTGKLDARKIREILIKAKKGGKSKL

Take `Cc1ccc(C(=O)Nc2ccccc2C(=O)O)cc1S(=O)(=O)N1CCCCCC1`: the Potency was 1.83 µM (active).

Consider `O=C(Nc1ccccc1C(=O)O)c1ccc(NC(=O)C2CCCCC2)cc1`, for which the Potency is 11.6 µM (active).

As for `CC(=O)Oc1ccc(C(=O)Nc2ccccc2C(=O)Nc2cccc(C(=O)O)c2)cc1`, the Potency is 6.51 µM (active).

`NC(=O)Cc1ccc2sc(-c3ccccc3)nc2c1`: the Potency is 5.17 µM (active).

For `Cn1c(N/N=C/c2cc3ccccc3nc2Cl)nc2ccccc21`, the Potency was 0.058 µM (active).

Take `Cc1cccc(C(=O)Nc2ccccc2C(=O)Nc2ccc(C(=O)O)cc2)c1`: the Potency was 11.6 µM (active).

Take `CCOc1ccc2nc(NC(=O)Cc3cccs3)sc2c1`: the Potency is 10.3 µM (active).

As for `C/C(=N\NC(=O)c1ccccc1NC(=O)c1ccc(Cl)cc1)c1ccncc1`, the Potency was 0.0116 µM (active).

For `COc1ccc(C(=O)Nc2nc3ccc(OC)cc3s2)cc1`, the Potency was 1.83 µM (active).

In the case of `Cc1ccc(C(=O)O/N=C(\N)c2ccccn2)c(Cl)c1`, the Potency is 0.0146 µM (active).

Turning to `CC(=O)Nc1cccc(C(=O)Nc2ccccc2C(=O)O)c1`, the Potency is 32.6 µM (active).

Consider `COc1ccc(C(=O)Nc2cccc(C(=O)O)c2)cc1S(=O)(=O)N1CCCC1`, for which the Potency was 5.17 µM (active).

Turning to `Nc1ccc(C(=O)Nc2ccccc2C(=O)O)cc1`, the Potency was 7.3 µM (active).

Take `CN(C)S(=O)(=O)c1ccc(C(=O)Nc2cccc(C(=O)O)c2)cc1`: the Potency was 10.3 µM (active).

`CCOc1ccc2nc(NC(=O)c3ccoc3C)sc2c1`: the Potency was 0.651 µM (active).

In the case of `Cc1c(C)c2ccc(OCC(=O)Nc3ccccn3)c(C)c2oc1=O`, the Potency is 0.0116 µM (active).

Turning to `O=C(Nc1ccccc1C(=O)Nc1ccccc1C(=O)O)c1ccccc1`, the Potency was 16.3 µM (active).
